The results in this text go back to PubChem BioAssay (NCI).

Common to all, as to experiment: NCI-60 one-dose screen, 48 h (100 = growth as untreated, 0 = no growth, -100 = all killed)
One experiment has as its system SK-MEL-2 melanoma. The note with it: 10 µM unless noted.
Another experiment has as its system EKVX NSCLC. The note with it: 10 µM unless noted.
Another experiment concerns SN12C renal. The note with it: 10 µM unless noted.
The next experiment deals with TK-10 renal. The note with it: 10 µM unless noted.
For the next experiment, the system named is ACHN renal. The note with it: 10 µM unless noted.
A further experiment has as its system A498 renal. The note with it: 10 µM unless noted.
The next experiment deals with CCRF-CEM leukemia. The note with it: 10 µM unless noted.
The subject of a further experiment is MOLT-4 leukemia. The note with it: 10 µM unless noted.
A further experiment concerns RPMI-8226 leukemia. The note with it: 10 µM unless noted.
Another experiment relates to OVCAR-8 ovarian. The note with it: 10 µM unless noted.
Another experiment deals with OVCAR-5 ovarian. The note with it: 10 µM unless noted.
The next experiment relates to OVCAR-4 ovarian. The note with it: 10 µM unless noted.
For another experiment, the system named is SK-OV-3 ovarian. The note with it: 10 µM unless noted.
For the next experiment, the system named is IGROV1 ovarian. The note with it: 10 µM unless noted.
A further experiment deals with OVCAR-3 ovarian. The note with it: 10 µM unless noted.
A further experiment relates to HS 578T breast. The note with it: 10 µM unless noted.
The subject of a further experiment is NCI/ADR-RES ovarian. The note with it: 10 µM unless noted.
Another experiment relates to CAKI-1 renal. The note with it: 10 µM.
The test system of the next experiment is SR leukemia. The note with it: 10 µM unless noted.

The panel holds about 83,000 compounds, 20% with a hit somewhere; the sample as a whole holds those more often.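 Method: cells in 96-well plates; compound added at one concentration; 48 h incubation; percent growth measured; values under 10 scored active.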 A number with no mark means an inactive call. The source made the active and inactive calls.

Consider `O=C(c1cc(-c2ccc(Cl)cc2)nc2ccccc12)N1N=C(c2ccccc2)CC1c1cc(-c2ccccc2)nn1-c1ccccc1` (stereo unspecified), for which the growth in the experiment with SK-MEL-2 melanoma is 86.4%; in the experiment on EKVX NSCLC it was 81.1%; in the experiment on SN12C renal, 85.5%; in the experiment on TK-10 renal it was 131%; in the experiment on ACHN renal, 73%; with A498 renal, 92.5%. For the same molecule, the growth in the experiment on CCRF-CEM leukemia was 65.1%; in the experiment with MOLT-4 leukemia it was 68.7%; with RPMI-8226 leukemia, 86.8%; in the experiment with OVCAR-8 ovarian it was 87.1%; in the experiment with OVCAR-5 ovarian, 89.4%; in the experiment with OVCAR-4 ovarian, 64.3%. The growth in the experiment on SK-OV-3 ovarian is 93.8%; in the experiment with IGROV1 ovarian, 60.8%; with OVCAR-3 ovarian, 68.8%; in the experiment on HS 578T breast it was 89.3%; in the experiment with NCI/ADR-RES ovarian it was 81.5%.

For the molecule `O=C1COc2ccccc2C(=O)N1CCCCN1CCCCC1`, the growth in the experiment with SK-MEL-2 melanoma is 95.4%; in the experiment with EKVX NSCLC, 98.5%; in the experiment on SN12C renal it was 99.2%; with ACHN renal, 99.2%; with CAKI-1 renal, 103%; in the experiment with A498 renal, 114%. In addition, the growth with CCRF-CEM leukemia was 69.4%; with MOLT-4 leukemia, 83.2%; in the experiment on SR leukemia, 90.1%; in the experiment with RPMI-8226 leukemia it was 70.9%; in the experiment on OVCAR-8 ovarian, 94.2%; in the experiment on OVCAR-5 ovarian, 95.9%. Besides, the growth in the experiment on OVCAR-4 ovarian was 95%; with SK-OV-3 ovarian, 80.4%; in the experiment with IGROV1 ovarian, 92%; with OVCAR-3 ovarian, 110%; with HS 578T breast, 102%; in the experiment with NCI/ADR-RES ovarian, 98.8%.

Regarding `COc1ccc(CCNC=O)cc1OC`, the growth in the experiment with SK-MEL-2 melanoma was 105%; in the experiment on EKVX NSCLC, 105%; with SN12C renal, 97.4%; in the experiment on ACHN renal, 101%; in the experiment on CAKI-1 renal, 100%; in the experiment on A498 renal it was 102%. In addition, the growth with CCRF-CEM leukemia was 105%; in the experiment on MOLT-4 leukemia, 100%; with SR leukemia it was 117%; in the experiment on RPMI-8226 leukemia it was 108%; in the experiment on OVCAR-8 ovarian, 107%; with OVCAR-5 ovarian it was 99.7%. The growth in the experiment on OVCAR-4 ovarian was 100%; with SK-OV-3 ovarian, 114%; with IGROV1 ovarian it was 94%; in the experiment on OVCAR-3 ovarian it was 110%; with HS 578T breast, 105%; in the experiment on NCI/ADR-RES ovarian, 97.4%.

As for `COc1cc(CN(c2ccc(Cl)cc2)C2OC(=O)c3ccccc32)cc(OC)c1OC` (stereo unspecified), the growth is 41.6% in the experiment with SK-MEL-2 melanoma; 59.9% in the experiment on EKVX NSCLC; 61.3% in the experiment on SN12C renal; 85.7% with ACHN renal; 69.1% with CAKI-1 renal; 40% in the experiment with A498 renal. Also, the growth was 65.7% in the experiment on CCRF-CEM leukemia; 35.4% with MOLT-4 leukemia; 32.1% in the experiment with SR leukemia; 70.9% in the experiment on RPMI-8226 leukemia; 74.8% with OVCAR-8 ovarian; 63.5% in the experiment on OVCAR-5 ovarian. Besides, the growth in the experiment on OVCAR-4 ovarian was 74.7%; in the experiment on SK-OV-3 ovarian it was 62.7%; with IGROV1 ovarian, 63.9%; in the experiment on HS 578T breast it was 59.6%; in the experiment with NCI/ADR-RES ovarian, 55.9%.

With `COc1cc(C(=O)NNC(=O)c2ccccc2C(=O)O)cc(OC)c1OC`, the growth with SK-MEL-2 melanoma is 49.3%; in the experiment on EKVX NSCLC, 83.4%; with SN12C renal, 40.9%; in the experiment on TK-10 renal, 72%; with A498 renal, 78.7%; with CCRF-CEM leukemia it was 5.04% (active). The growth is -5.79% (active) with MOLT-4 leukemia; -10.9% (active) in the experiment with SR leukemia; 10.8% with RPMI-8226 leukemia; 39.5% in the experiment on OVCAR-8 ovarian; 84.5% in the experiment with OVCAR-5 ovarian; 77.7% in the experiment on OVCAR-4 ovarian. Moreover, the growth was 52% in the experiment with SK-OV-3 ovarian; 50.2% with IGROV1 ovarian; 29% in the experiment with OVCAR-3 ovarian; 67.8% with HS 578T breast; 37.7% in the experiment on NCI/ADR-RES ovarian.

For the molecule `CCCCCCCCCCCCCCCCNc1ccccc1`, the growth in the experiment on SK-MEL-2 melanoma is 90%; in the experiment with EKVX NSCLC it was 106%; in the experiment on SN12C renal, 70.7%; in the experiment on TK-10 renal, 90.9%; in the experiment with A498 renal it was 114%; in the experiment on CCRF-CEM leukemia, 44.4%. Also, the growth with MOLT-4 leukemia was 43.1%; in the experiment with SR leukemia, 75.1%; in the experiment with RPMI-8226 leukemia it was 52.5%; in the experiment with OVCAR-8 ovarian, 91.8%; in the experiment with OVCAR-5 ovarian, 115%; with OVCAR-4 ovarian, 105%. Moreover, the growth in the experiment with SK-OV-3 ovarian is 103%; with IGROV1 ovarian it was 91.6%; in the experiment with OVCAR-3 ovarian, 104%; in the experiment with HS 578T breast, 108%; in the experiment on NCI/ADR-RES ovarian, 104%.

As to `COc1ccccc1N1CCN(CCCOc2ccc(OCCCN3CCN(c4ccccc4OC)CC3)c(C(=O)c3cc(OC)c(OC)c(OC)c3)c2)CC1`, the growth in the experiment on SK-MEL-2 melanoma is 97.2%; with EKVX NSCLC, 88.8%; in the experiment with SN12C renal, 110%; with TK-10 renal it was 123%; in the experiment with ACHN renal, 157%; in the experiment with A498 renal, 122%. Also, the growth was 98.1% in the experiment on MOLT-4 leukemia; 99.7% with SR leukemia; 155% in the experiment with RPMI-8226 leukemia; 105% in the experiment on OVCAR-8 ovarian; 109% in the experiment on OVCAR-5 ovarian; 109% with OVCAR-4 ovarian. The growth in the experiment with IGROV1 ovarian was 122%; with HS 578T breast, 106%; with NCI/ADR-RES ovarian it was 105%.

Regarding `O=C(Nc1cccc([N+](=O)[O-])c1)c1ccc2ccccc2c1O`, the growth in the experiment with SK-MEL-2 melanoma is 44.1%; in the experiment with EKVX NSCLC, 51.9%; in the experiment on SN12C renal, 50.5%; with TK-10 renal, 91.5%; in the experiment on ACHN renal, 77.6%; with A498 renal it was 41.9%. The growth in the experiment with CCRF-CEM leukemia is 39.2%; with MOLT-4 leukemia, 66.7%; in the experiment with SR leukemia, 92.2%; in the experiment with RPMI-8226 leukemia, -7.69% (active); in the experiment on OVCAR-8 ovarian, 80%; with OVCAR-5 ovarian it was 64.2%. For the same molecule, the growth with OVCAR-4 ovarian is 44.5%; with SK-OV-3 ovarian, 74.6%; in the experiment with OVCAR-3 ovarian, 36.9%; with HS 578T breast, 69.7%; in the experiment with NCI/ADR-RES ovarian, 53.1%.

As to `COc1cc(NC(C)CCCN2C(=O)c3ccccc3C2=O)c2ncccc2c1OC` (stereo unspecified), the growth in the experiment on SK-MEL-2 melanoma is 94.8%; with EKVX NSCLC it was 69%; in the experiment on SN12C renal, 109%; in the experiment with TK-10 renal, 93.6%; in the experiment with ACHN renal, 97.9%; with A498 renal, 104%. In addition, the growth was -26.9% (active) in the experiment with CCRF-CEM leukemia; -67.5% (active) in the experiment with MOLT-4 leukemia; 55.5% in the experiment with RPMI-8226 leukemia; 85.5% with OVCAR-8 ovarian; 99.1% with OVCAR-5 ovarian; 50.8% in the experiment with OVCAR-4 ovarian. For the same molecule, the results for the growth in the experiment with SK-OV-3 ovarian, in the experiment with IGROV1 ovarian and in the experiment with HS 578T breast were 92.5%, 63.6% and 95.7%, respectively.
